# Where two headings read alike, the source gives them in different places.
# Assays:
# [1] = test system: AAK1; conditions: n = 1
# [2] = test system: ABL1-nonphosphorylated; conditions: concentration: 1 μM, replicates: in singlicate; n = 1
# [3] = test system: ABL1-phosphorylated; conditions: concentration: 1 μM, replicates: in singlicate; n = 1
# [4] = test system: ABL2; conditions: concentration: 1 μM, replicates: in singlicate; n = 1
# [5] = test system: ACVR1B; conditions: concentration: 1 μM, replicates: in singlicate; n = 1
# [6] = test system: ACVR1; conditions: concentration: 1 μM, replicates: in singlicate; n = 1
# [7] = test system: ACVR2A; conditions: concentration: 1 μM, replicates: in singlicate; n = 1
# [8] = test system: ACVR2B; conditions: concentration: 1 μM, replicates: in singlicate; n = 1
# [9] = test system: ACVRL1; conditions: concentration: 1 μM, replicates: in singlicate; n = 1
# [10] = test system: T1, ADCK3; conditions: concentration: 1 μM, replicates: in singlicate; n = 1
# T1 construct: gene CABC1
# [11] = concentration: 1 μM, replicates: in singlicate
# 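Also: KINOMEscan kinase panel screen.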
Structure (SMILES),"%Inh [1, 11]",%Inh [2],%Inh [3],%Inh [4],%Inh [5],%Inh [6],%Inh [7],%Inh [8],%Inh [9],%Inh [10],%Inh ([1]; 1 µM)
FC(F)(F)c1ccc(/C=C/c2cncnc2Nc2ccc3[nH]c(Cc4ccccc4)nc3c2)cc1 [GW709199],15%,35%,19%,4%,0%,0%,24%,37%,0%,18%,–
COc1cc(Nc2nccc(-c3c(-c4cccc(NC(=O)c5c(F)cccc5F)c4)nn4ncccc34)n2)cc(OC)c1OC [GSK327238],13%,92.9%,24%,80%,14%,0%,0%,0%,0%,0%,–
Cc1cccc(Nc2nc(N[C@H]3CCNC3)ncc2C(N)=O)c1.Cl [GSK2197149],–,40%,66%,25%,0%,0%,2%,7%,0%,28%,75%
CSc1cccc2c(-c3ccncn3)c(-c3ccc(F)cc3)nn12 [GW514786],0%,0%,0%,12%,43%,0%,0%,7%,0%,68%,–
COc1ccc(CNC(=O)NC2CCN(c3ccnc(Nc4ccc(F)cc4)n3)CC2)cc1 [GSK1379788],13%,0%,0%,0%,0%,0%,0%,0%,0%,9%,–
CCCCc1nn2ncccc2c1-c1ccnc(Nc2ccc(N3CCN(C)CC3)cc2)n1 [GW684941],21%,95.8%,98.8%,96.8%,67%,89%,16%,35%,51%,96.7%,–
Cc1ccc(C(=O)N2CC[C@@H](O)C2)cc1-n1c(C)cc(OCc2ccc(F)cc2F)c(Br)c1=O,0%,92.1%,90.5%,72%,12%,0%,31%,0%,0%,0%,–
Cn1cc(-c2ccc3c(c2)CCN3C(=O)Cc2cccc(Cl)c2)c2c(N)ncnc21 [GSK2606590],30%,78%,30%,53%,0%,0%,0%,53%,0%,0%,–
NCCCC(NC(=O)c1cc(Br)c(-c2ccnc3[nH]ccc23)s1)c1ccccc1.O=C(O)C(F)(F)F.O=C(O)C(F)(F)F (stereo not shown) [GSK1287544],55%,0%,0%,23%,0%,0%,0%,0%,0%,20%,–
C[C@@H]1CC[C@@H](C(=O)Nc2ccccc2)CN1c1cc(-c2ccc3c(N)n[nH]c3c2)nc(N)n1 [GSK2286062],18%,0%,0%,2%,0%,0%,0%,0%,0%,29%,–
Oc1cc(Nc2ccnc3cc(I)ccc23)ccc1F [GW552771],10%,99.1%,99.6%,91.7%,54%,97.4%,100%,93.7%,69%,19%,–
O=C(NC1CCN(c2ccnc(Nc3ccc(F)cc3)n2)C1)c1cc2ccccc2s1 (stereo not shown) [GSK1379716],7%,0%,0%,21%,0%,0%,0%,5%,11%,24%,–
Cl.c1ccc(-c2ccc3c(Nc4ccc5[nH]ccc5c4)ccnc3c2)nc1 [GW440138],10%,85%,94.1%,48%,0%,55%,29%,89%,12%,2%,–
Fc1ccc(-c2ncn(C3CCNCC3)c2-c2ccnc(Oc3ccc(-c4ccccc4)cc3)n2)cc1 [SB-245391],14%,1%,16%,1%,72%,0%,19%,0%,19%,0%,–
O=C(Nc1n[nH]c2cc(-c3ccoc3)ccc12)C1CC1 [SB-738481],45%,25%,0%,0%,0%,30%,19%,46%,0%,0%,–
Cc1ccc(F)c(C(=O)Nc2cccc(-c3nn4ccccc4c3-c3ccnc(Nc4cccc(F)c4)n3)c2)c1F [GSK361061],16%,26%,0%,62%,60%,23%,7%,43%,38%,0%,–
